Hits are enriched below; roughly 3.2% of the tested compounds scored in any of these assays.
Tau fibril FP = tau fibrillization inhibition (FP); 280,000 tested, 0.39% active; Potency, µM (highest dose often 57.7 µM), for the others: at the highest dose activity, negative = inhibition, hits mostly inhibitors; P10636; K18 P301L tau heparin fibrillization, Alexa594 FP, 6 h; note: potency is the fitted concentration of half-maximal effect; % is set by controls: 0 for no effect and ±100 for the full control effect; nearly all actives have a fitted effect of over 55% in size
Target sequence (P10636 561-689 P618L limits assumed): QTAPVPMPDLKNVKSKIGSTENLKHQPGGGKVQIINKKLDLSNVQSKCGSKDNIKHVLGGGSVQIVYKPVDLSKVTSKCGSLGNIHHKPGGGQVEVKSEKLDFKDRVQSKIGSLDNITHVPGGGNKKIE
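Quantitative HTS format: compounds meet 15 uM recombinant K18 P301L tau and Alexa 594-tau tracer in 100 mM sodium acetate pH 7; 20 uM heparin triggers fibrillization at 37 C over 6 hr; FP gives the signal.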
JMJD2E inh = inhibitors of human JMJD2E histone demethylase; B2RXH2; JMJD2E catalytic domain, FDH-coupled NADH fluorescence (FDH is formaldehyde dehydrogenase); Potency, µM (titrated, usually from 57.1 µM), without a hit: top-dose activity change, negative = inhibition, usual class: inhibitors; 230,000 tested, 1.6% active; active = well fitted inhibition curve with a large enough effect, not every such curve was filed as active; inconclusive = small, poorly fitted or top-dose-only effect, or another doubt; inactive = no such curve, though single readings can be large or run the other way;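 note: potency is the fitted concentration of half-maximal effect; 0% = wells with enzyme and -100% = buffer wells without enzyme; nearly all actives have a fitted effect of over 50% in size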
Target sequence (B2RXH2 1-337 limits assumed): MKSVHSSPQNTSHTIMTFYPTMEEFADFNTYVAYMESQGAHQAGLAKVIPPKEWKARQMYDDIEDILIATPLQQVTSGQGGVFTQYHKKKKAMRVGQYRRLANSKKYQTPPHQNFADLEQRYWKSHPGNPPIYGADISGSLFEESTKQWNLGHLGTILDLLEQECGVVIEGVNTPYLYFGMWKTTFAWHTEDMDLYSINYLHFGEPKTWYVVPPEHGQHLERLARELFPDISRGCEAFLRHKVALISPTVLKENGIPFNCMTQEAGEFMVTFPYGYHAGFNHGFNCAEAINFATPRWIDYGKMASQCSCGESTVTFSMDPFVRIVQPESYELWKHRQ
LMNA splice mod = changes lamin A minigene splicing in HeLa cells; HeLa LMNA splicing GFP/RFP minigene ratio, 48 h; Potency, µM (doses to about 46.1 µM), for the others: at the highest dose ratio change, negative = inhibition, most hits filed as inhibitors; 200,000 tested, 0.01% active; AID 1487; active = well fitted inhibition curve with a large enough effect in the signal ratio, with a control signal flat, not every such curve was filed as active; inconclusive = small, poorly fitted or top-dose-only effect, or effect the other way, or a change in a side signal; the % refers to the signal ratio; note: potency is the fitted concentration of half-maximal effect; % is set by controls: 0 for no effect and ±100 for the full control effect
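Read-out is the ratio of GFP to DsRed2 object intensity, acquired by 488 nm laser-scanning cytometry on HeLa lamin A-EGFP minigene reporter cells. Compound incubation 48 hrs at 37 °C in Opti-MEM with 2% FBS; DMSO 0.5% final.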
Tau fibril ThT = tau fibrillization inhibition (ThT binding); recombinant tau K18 P301L, heparin-induced fibrillization, ThT fluorescence; Potency, µM (top dose mostly 57.4 µM), inactives show at the highest dose activity, negative = inhibition, actives largely listed as inhibitors; 270,000 tested, 2.1% active; AID 1460; note: potency is the fitted concentration of half-maximal effect; % is set by controls: 0 for no effect and ±100 for the full control effect; nearly all actives have a fitted effect of over 55% in size
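Using a mix of unlabeled (15 uM) and Alexa 594-labeled (0.24 uM) tau K18 P301L, heparin-triggered fibrillization over 6 hr at 37 C was scored by ThT fluorescence.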
CBFb-RUNX1 inh = blocks binding between human CBF-beta and RUNX1 | AlphaScreen CBFb-His/RUNX1-biotin binding, biochemical | Potency, µM (doses to about 59.8 µM), inactives show at the top dose activity, negative = inhibition, most hits filed as inhibitors | 230,000 tested, under 10 active | AID 1477; note: % of control where 0% means no effect
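Proteins preincubated together for 20 min at RT before compound addition; 15 min later, nickel and streptavidin beads were added and left 90 min prior to AlphaScreen measurement.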
Tau fluor cs = counter-screen for tau fibril formation inhibitors. 280,000 tested, 0.93% active. AID 1463. tau K18 P301L (four-repeat tau fragment) Alexa594 fluorescence, heparin fibrillization. Potency, µM (highest dose often 57.7 µM), for inactives: at the top dose activity change, negative = decrease; note: potency is the fitted concentration of half-maximal effect; % is set by controls: 0 for no effect and ±100 for the full control effect; nearly all actives have a fitted effect of over 55% in size
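Human K18 P301L tau (15 uM unlabeled plus 0.24 uM Alexa 594-labeled, final) in 100 mM sodium acetate pH 7 was mixed with compound and 20 uM heparin and incubated 6 hr at 37 C.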
* = called active by the depositor; ? = inconclusive; nt = not tested or not shown; [ ] = remark or other dose. Unless noted, calls come from the whole dose curve; as a rule, active = well fitted curve in the direction sought with a large enough effect; inconclusive = small, poorly fitted or top-dose-only effect, or another doubt; inactive = no such curve, though single readings can be large; an effect the other way counts as inactive or inconclusive.

SMILES | Tau fibril FP | JMJD2E inh | LMNA splice mod | Tau fibril ThT | CBFb-RUNX1 inh | Tau fluor cs
COc1ccc(C2=NC(c3ccc(Cl)cc3)C(c3ccc(Cl)cc3)N2C(=O)N2CCNC(=O)C2)c(OC(C)C)c1 (centres undefined) | nt | nt | nt | nt | -3.3% | nt
O=C1c2ccccc2C(=O)C12OC2c1ccc(Cl)cc1 (centres undefined) | ? | ? | ? | 3.16µM* | 9.2% | -20.1%
CCOc1ccccc1-c1nnc2n1N=C(c1cccc(OC)c1)CS2 | nt | nt | nt | nt | 5.4% | nt
CCN(CC)S(=O)(=O)c1cccc(NC(=O)Nc2cccc(C(F)(F)F)c2)c1 | 7.94µM* | -3.9% | ? | -13.8% | 7.7% | ?
COc1ccc(/C=N/NC(=O)c2ccncc2)cc1[N+](=O)[O-] | 5.6% | 4.3% | nt | -14.7% | -1.8% | -8.1%
Cc1ccc(NC(=O)Nc2cn(CC(C)C)c(=O)c3ccccc23)cc1N(C)C | ? | nt | -9.1%[46 µM] | ? | nt | 25.1µM*[quencher]
CC(=O)Nc1ccc(OS(=O)(=O)O)cc1 | nt | nt | nt | nt | 17.3% | nt
COC(=O)C(N)Cc1ccc(O)cc1 (centres undefined) | 4.0% | 1.4% | -6.7% | -1.7% | 3.3% | -4.4%
COc1ccc(NC(=O)c2c(NCc3cccs3)sc3c2CCCC3)c(OC)c1 | 0.5% | nt | ? | ? | nt | ?
C/C(=N\NC1=NCCN1)c1ccc(Cl)cc1 | -2.5% | -8.5% | nt | 1.2% | 1.6% | -6.0%
COc1ccccc1/C=C/C1=NC(=C\C=C/c2ccccc2)/C(=O)O1 | -7.4% | 0.4% | -14.8% | 11.2µM* | -0.3% | -9.6%
CC[C@H](C)[C@H](NC(=O)[C@H](CCC(=O)O)NC(=O)[C@H](CO)NC(=O)[C@@H](NC(=O)[C@H](C)N)C(C)C)C(=O)N[C@@H](CCC(N)=O)C(=O)N[C@@H](CC(C)C)C(=O)N[C@@H](CCSC)C(=O)N[C@@H](Cc1cnc[nH]1)C(=O)N[C@@H](CC(N)=O)C(=O)N[C@@H](CC(C)C)C(=O)NCC(=O)N[C@@H](CCCCN)C(=O)N[C@@H](Cc1cnc[nH]1)C(=O)N[C@@H](CC(C)C)C(=O)N[C@@H](C)C(=O)N[C@@H](CO)C(=O)N[C@H](C(=O)N[C@@H](CCC(=O)O)C(=O)N[C@@H](CCCNC(=N)N)C(=O)N[C@@H](CCSC)C(=O)N[C@@H](CCC(N)=O)C(=O)N[C@@H](Cc1c[nH]c2ccccc12)C(=O)N[C@@H](CC(C)C)C(=O)N[C@@H](CCCNC(=N)N)C(=O)N[C@@H](CCCCN)C(=O)N[C@@H](CCCCN)C(=O)N[C@@H](CC(C)C)C(=O)N[C@@H](CCC(N)=O)C(=O)N[C@@H](CC(=O)O)C(=O)N[C@H](C(=O)N[C@@H](Cc1cnc[nH]1)C(=O)N[C@@H](CC(N)=O)C(=O)N[C@@H](Cc1ccccc1)C(=O)O)C(C)C)C(C)C | nt | nt | nt | nt | 7.4% | nt
Cc1ccc2c(c1)C(=O)c1c(C(=O)O)cccc1-2 | 0.2% | -7.5% | nt | -15.5% | 5.6% | 5.5%
CC(=O)N1CCCC1c1nc2ccccc2n1Cc1ccccc1 (centres undefined) | -1.3% | nt | nt | -3.3% | nt | 0.0%
COc1cc(OC)c(NC(=O)c2ccc(-n3cnc4cccnc43)cc2)cc1Cl | 3.4% | nt | nt | -11.2% | nt | -4.3%
O=Nc1c(O)[nH]c2c(Cl)c(Cl)ccc12 | nt | nt | nt | nt | -0.5% | nt
COC(=O)C1=CN(Cc2ccc(OC)cc2)C=C(C(=O)OC)C1c1cccs1 | -0.4% | ? | -13.0%[46 µM] | ? | ? | -28.6%
CCNc1ccc(Br)cc(C(=O)/C=C/c2ccc(Cl)cc2)c1=O | ? | 25.1µM* | ? | 14.1µM* | ? | ?
CC(=O)c1c(C)[nH]c(C2=NNC(=NC(C)(C)C)SC2)c1C | ? | ? | ? | ? | -10.3% | -26.9%
COc1ccccc1CNC(=O)c1c(O)c2cc(OC)c(OC)cc2[nH]c1=O | 1.0% | 3.55µM* | 0.4% | -5.1% | 3.4% | 1.8%
C[C@H]1Cc2c(-c3ccccc3)nc3c(c2CO1)CN(S(=O)(=O)c1ccc(C#N)cc1)CC3 | -3.0%[11.6 µM] | 2.5%[11.4 µM] | -9.1%[9.22 µM] | -5.2%[11.5 µM] | 4.2%[13.1 µM] | -13.3%[11.6 µM]
COc1ccc(N2C(=O)C(Cl)=C(N3CCCC(C)C3)C2=O)cc1 (centres undefined) | 28.2µM* | -1.6% | 2.2% | 15.8µM* | -28.3% | ?
CCOc1cccc(C(=O)Nc2ccc(S(=O)(=O)N(Cc3ccccc3)c3ccccc3)cc2)c1 | ? | nt | 21.9%[46 µM] | 3.5% | nt | ?
O=C(Nn1c(O)c(C=C2N=c3ccccc3=N2)sc1=S)c1cccc(Cl)c1 | ? | -4.4% | 0.4% | ? | -4.3% | 12.6µM*[quencher]
O=C(Nc1ccc(S(=O)(=O)N(Cc2ccccc2)c2ccccc2)cc1)c1ccccc1F | ? | nt | 5.9%[46 µM] | 12.4% | nt | -26.1%
SMILES | Tau fibril FP | JMJD2E inh | LMNA splice mod | Tau fibril ThT | CBFb-RUNX1 inh | Tau fluor cs
NC(=O)N/N=C/c1cccc(OCc2ccc(F)cc2)c1 | -1.3% | -0.4% | nt | -4.1% | -0.6% | -2.2%
O=C(Nc1ccc(S(=O)(=O)N(Cc2ccccc2)c2ccccc2)cc1)c1ccc(F)cc1 | 10µM* | nt | ? | 8.3% | nt | ?
CC(C)CC(=O)Nc1nnc(S(=O)(=O)N2CCCCCC2)s1 | -2.4% | nt | 12.1%[46 µM] | 2.82µM* | nt | -3.2%
COc1cc(NC(=O)c2csc(N)n2)cc(C(=O)Nc2cccc(C(F)(F)F)c2)c1 | ? | -26.7% | nt | ? | -4.4% | ?
CCOc1ccc(C2Nc3cccc4cccc(c34)N2)cc1OC | ? | ? | -10.4% | 3.55µM* | 6.5% | ?
COc1ccc(N(Cc2cccs2)C(=O)c2ccc(OCC(C)C)cc2)cc1 | 13.4% | nt | -17.8%[46 µM] | ? | nt | -13.8%
Cc1ccccc1N=Nc1c(C)[nH]n(-c2ccccc2)c1=O | 1.6% | 3.6% | -5.1%[46 µM] | -16.8% | -5.8% | -17.0%
COc1ccccc1CNc1ccc(N2CCCCC2)cc1 | ? | 20µM* | 2.8% | 22.4µM* | ? | ?
Nc1cc(-c2ccc(OC(F)(F)F)cc2)nn1-c1ccc(Cl)c(Cl)c1 | ? | -17.6% | -5.8%[46 µM] | 20µM* | 23.2% | 12.6µM*[quencher]
O=C1c2c([N+](=O)[O-])cc([N+](=O)[O-])cc2S(=O)N1Cc1ccccc1 (centres undefined) | ? | ? | nt | 31.6µM* | 6.9% | -26.8%
Cc1cc(C)cc(NS(=O)(=O)c2ccc3[nH]cc(C(=O)NC4CCCCC4)c(=O)c3c2)c1 | 7.94µM* | nt | nt | ? | nt | ?
O=C(N/N=C/c1cc([N+](=O)[O-])ccc1O)C1CC1 | 0.9% | 28.2µM* | nt | -17.0% | -24.9% | -7.9%
Cc1ccc(S(=O)(=O)Nn2c(O)c(C=C3N=c4ccccc4=N3)sc2=S)cc1 | -3.0% | 9.8% | nt | 11.2µM* | -19.6% | ?
COc1ccc(N2CCN(CC(O)COC(C)(C)C)CC2)cc1 (centres undefined) | 9.9% | 25.1µM* | 0.3%[46 µM] | 3.9% | 6.1% | 0.2%
Cc1ccc(C#N)c(SCc2ccccc2F)n1 | -10.3% | 7.4% | nt | -7.9% | ? | -23.3%
CS(=O)(=O)N1CCN(c2ccc(NC(=S)NC(=O)c3cccs3)cc2)CC1 | 1.7% | 1.5% | ? | ? | 23.0% | -12.6%
CCCCOC(=O)c1ccc(NC(=O)c2ccc3c(c2)CCCN3S(C)(=O)=O)cc1 | ? | nt | nt | -7.7% | nt | ?
COc1ccc(-c2noc(COc3cc(C)c(Br)c(C)c3)n2)cc1OC | ? | nt | nt | ? | nt | -17.9%
CC(=O)Oc1c(C)cc(Cl)cc1C(=O)Nc1ccc([N+](=O)[O-])cc1Cl | 0.9% | 5.3% | ? | 2.82µM* | 5.4% | ?
O=C(O)c1ccc2nc(-c3ccco3)c(-c3ccco3)nc2c1 | 10µM* | 1.5% | nt | 7.94µM* | ? | ?
